This is part of a sample that, as a whole, favours compounds with a hit. Of some 83,000 tested, about 20% had one in any assay.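 48-hour exposure, single concentration, 96-well plates; percent growth endpoint where 0 means no net growth. Active: below 10.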 Unmarked numbers belong to inactive results. The source made the active and inactive calls.
Legend:
Experiment in all cases: NCI-60 one-dose screen, 48 h (100 = growth as untreated, 0 = no growth, -100 = all killed)
Conditions in all cases: 10 µM
RPMI-8226 leukemia = system: RPMI-8226 leukemia
OVCAR-5 ovarian = system: OVCAR-5 ovarian
OVCAR-4 ovarian = system: OVCAR-4 ovarian
SK-OV-3 ovarian = system: SK-OV-3 ovarian
IGROV1 ovarian = system: IGROV1 ovarian
OVCAR-3 ovarian = system: OVCAR-3 ovarian
HS 578T breast = system: HS 578T breast
NCI/ADR-RES ovarian = system: NCI/ADR-RES ovarian
T-47D breast = system: T-47D breast
BT-549 breast = system: BT-549 breast
MDA-MB-435 melanoma = system: MDA-MB-435 melanoma
SW-620 colon = system: SW-620 colon
MCF7 breast = system: MCF7 breast
HCT-116 colon = system: HCT-116 colon
HCC-2998 colon = system: HCC-2998 colon
KM12 colon = system: KM12 colon
OVCAR-8 ovarian = system: OVCAR-8 ovarian

Row | Structure (SMILES) | growth (RPMI-8226 leukemia) | growth (OVCAR-5 ovarian) | growth (OVCAR-4 ovarian) | growth (SK-OV-3 ovarian) | growth (IGROV1 ovarian) | growth (OVCAR-3 ovarian) | growth (HS 578T breast) | growth (NCI/ADR-RES ovarian) | growth (T-47D breast) | growth (BT-549 breast) | growth (MDA-MB-435 melanoma) | growth (SW-620 colon) | growth (MCF7 breast) | growth (HCT-116 colon) | growth (HCC-2998 colon) | growth (KM12 colon) | growth (OVCAR-8 ovarian)
1 | CCCC1(CC(=O)O)OCCc2c1[nH]c1ccccc21 (centres undefined) | 99.9% | 88.6% | 74% | 217% | 114% | 109% | 101% | 107% | 194% | 119% | 106% | 115% | 102% | 107% | 69.9% | 102% | –
2 | Cc1cn(C2CCCCO2)c(=O)nc1NO (centres undefined) | 111% | 109% | – | 119% | 113% | 109% | 86.8% | 107% | 105% | 107% | 97.6% | 105% | 80.3% | – | 101% | 102% | 101%
3 | Nc1ncn(C2OC(CO)C(O)C2O)c(=O)n1 (centres undefined) | -25.4% (active) | 85.9% | -30.3% (active) | 12.3% | -39.8% (active) | -13.7% (active) | 3.64% (active) | 15.1% | 10.6% | -9.44% (active) | 3.05% (active) | 29.3% | 11.5% | -32% (active) | -1.48% (active) | -15.8% (active) | –
4 | O=C1ON=[N+](c2ccc(Cc3ccc([N+]4=NOC(=O)C4CN4CCOCC4)cc3)cc2)C1CN1CCOCC1 (centres undefined) | 60.5% | – | 53.9% | 88% | 62.3% | 89.1% | 64% | 63.4% | 56.1% | 60.7% | 4.71% (active) | 67.7% | 45.6% | – | 80.5% | 54.3% | 80.9%
5 | COc1ccc2c(c1)nc(N)c1c3cccnc3cn21 | 34.3% | – | – | – | 17.8% | 20.4% | 43.1% | -2.31% (active) | – | 44.3% | -14.3% (active) | 20.5% | 20.4% | 10.8% | 20.2% | 17.1% | 4.95% (active)
6 | COc1ccc(-c2csc(NC(=O)CSc3nc(C)c(-c4ccccc4)n3Nc3ccccc3)n2)cc1 | 30.7% | 81.2% | – | 88.3% | 41.8% | 56.6% | 19.8% | 12.1% | 24.8% | 63.5% | – | 70.2% | 41.7% | 36.4% | 78.7% | 41.5% | 31.7%
7 | CC[C@H](C)C(=O)O[C@H]1CCC=C2C=C[C@H](C)C(CCC3C[C@@H](O)CC(=O)O3)[C@H]21 (some centres undefined) | 96.8% | – | 98.7% | 70.9% | 42.5% | 112% | 59.4% | 21.5% | 105% | – | 84.4% | 71.6% | 83.6% | 46.4% | 89% | 103% | 45.2%
8 | CN1CC[C@@H](c2c(O)cc(O)c3c(=O)cc(-c4ccccc4Cl)oc23)[C@@H](O)C1 | -32.3% (active) | 16.4% | -26.7% (active) | 47.6% | – | 13.6% | 12.9% | 12.2% | 4.59% (active) | -22.8% (active) | -91.2% (active) | 9.83% (active) | 9.53% (active) | 8.46% (active) | -34% (active) | -34% (active) | –
9 | Cc1nc2ccc(CN(C)c3ccc(C(=O)N[C@@H](CCC(=O)O)C(=O)O)s3)cc2c(=O)[nH]1 | 56.6% | 67.6% | – | 55.3% | 71.8% | 57.3% | 73.2% | 43.8% | 55.4% | 57.4% | 61.6% | 71.4% | 23.3% | 40% | 28.5% | 73.4% | –
10 | O=C1/C(=C\c2ccc(F)cc2)CN(C(=O)c2ccccc2)C/C1=C\c1ccc(F)cc1 | – | 78.6% | 27.3% | 74.6% | 21.8% | 11.3% | 28.1% | 24.8% | 57% | 34.9% | -39.4% (active) | -44.4% (active) | 1.32% (active) | -55.3% (active) | 16.4% | – | 3.54% (active)
11 | CCCCCCCCCCCCCCCCCCOCC(COCCOCC[N+]1(CCCCCC(=O)[O-])CCCC1)Oc1ncccn1 (centres undefined) | 2.22% (active) | -0.76% (active) | – | 83.5% | -15.2% (active) | 62.6% | 65.6% | 108% | 42.3% | – | 51.7% | 42.9% | 25.7% | 20.4% | 24.7% | 15.2% | –
12 | COc1cccc(C2C3=C(COC3=O)N(CCO)c3cc(OC)ccc32)c1 (centres undefined) | 20.6% | 27.5% | 59.2% | 21.6% | 24.3% | -50% (active) | 15.5% | -12.5% (active) | 62.1% | 16.9% | -44.7% (active) | 21% | 23% | 10.6% | – | -5.83% (active) | –
13 | CC/C(=C(/c1ccc(OCCN(C)C)cc1)c1ccc(OC(=O)CCC(=O)c2c(C)[nH]c(/C=C3\N=C(c4ccc[nH]4)C=C3OC)c2C)cc1)c1ccccc1 | – | 65.3% | 37.4% | 63.5% | 27.6% | 33% | 8.4% (active) | 20.7% | 22.7% | 48.4% | 14% | -42% (active) | -12.1% (active) | 5.92% (active) | 41.6% | – | 22.8%
14 | COc1cc(/C=N/NC(=O)c2ccccc2Nc2ccnc(C(F)(F)F)c2)ccc1O | 90.8% | 116% | – | 98.9% | 123% | 109% | 97.4% | 143% | 116% | – | – | 104% | 86.8% | 102% | 123% | 114% | 101%
15 | ClCCOCCn1cnc2c(Cl)nc(Cl)nc21 | 93.1% | 102% | – | 97.4% | 59% | 58.8% | 12.4% | 101% | – | 102% | 80.7% | 47.6% | 55.9% | -13.6% (active) | -90.2% (active) | 92.5% | 62.7%
16 | C=C(Cl)[C@@](Cl)(CBr)CC[C@@H](Br)C(C)(C)Cl | -59.4% (active) | -46.3% (active) | -37% (active) | 93.5% | 29.6% | -96.2% (active) | -29% (active) | -66.6% (active) | -58.9% (active) | 78.6% | -24.2% (active) | -61.7% (active) | -51.7% (active) | -94.6% (active) | -96.9% (active) | -94.2% (active) | –
17 | CN(C)C(=S)N/N=C\C=N/NC(=S)N(C)C | 0.534% (active) | 95.2% | -36.5% (active) | 49.9% | -59.4% (active) | 9.87% (active) | 74.5% | 51.3% | – | 81% | 67% | 64.1% | 12% | 0.438% (active) | 80.4% | 81.5% | –
18 | CCCCCCCCCCCCC1C/C=C\CCCC(=O)O1 (centres undefined) | 89.7% | 101% | – | 95.5% | 110% | 107% | 113% | 119% | – | 127% | 105% | 104% | 91.7% | 105% | 129% | 112% | 104%
19 | CCOCCOCCOCCOCCOCCOCCOCCOCCOCCO (tested in a mixture with another compound) | -33.3% (active) | – | 21.3% | 38.2% | 30.2% | -16.8% (active) | 39.6% | 55.7% | 16.6% | – | 19.4% | 18.6% | 3.56% (active) | 3.57% (active) | 9.05% (active) | -18.3% (active) | 5.89% (active)
20 | C#Cc1ccc(-n2c(/C=C/c3ccc(Cl)c(F)c3)nc3ncccc3c2=O)cc1 | – | 24.1% | -88.5% (active) | -7.71% (active) | -54.5% (active) | -79.8% (active) | 13.8% | 1.19% (active) | -39% (active) | 10.7% | -3.46% (active) | -27.3% (active) | 3.48% (active) | -52.8% (active) | -84.3% (active) | – | -17.4% (active)
